Screening data (PubChem)
An excerpt weighted towards active compounds, which were near 10% of everything screened.
HEK cytotox: cytotoxic compounds in HEK 293 cells. AID 1345083. 94,000 compounds, 6.6% hits. Potency, µM (titrated, usually from 115 µM), for the others: at the top dose activity change, negative = cytotoxicity, most hits filed as inhibitors. HEK 293 viability, ATP luminescence (CellTiter-Glo), 48-72 h; further: nearly all actives have a fitted effect of over 60% in size
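Pintool-delivered compounds were incubated with HEK 293 cells (250 cells/well) at 37 degree Celsius for 48 or 72 hr. ATP-dependent luminescence (CellTiter-Glo) then reported remaining viable cells.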
FLuc inh: blocks purified firefly luciferase enzyme activity. P08659. Potency, µM (highest dose often 115 µM), most hits filed as inhibitors. 76,000 compounds, 2.5% hits. purified P. pyralis luciferase, luminescence, biochemical; further: nearly all actives have a fitted effect of over 65% in size
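Biochemical qHTS: compound (6-point titration) added to 10uM D-luciferin plus 10uM ATP in Tris acetate pH 7.5 buffer with Mg, Tween-20 and BSA, then purified enzyme at 10nM; light output imaged.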
hNpr1 antagonist: antagonists of human natriuretic peptide receptor Npr1; P16066; HEK293 hNpr1 GloSensor cGMP, ANP-stimulated luminescence; Potency, µM (highest dose often 46.3 µM), for inactives: top-dose activity change, negative = inhibition, most hits filed as inhibitors; 76,000 compounds, 1.6% hits; calls by dose curve; further: nearly all actives have a fitted effect of over 60% in size
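HEK293 cells stably expressing human Npr1 and cGMP GloSensor pGS-40F, loaded 2 h with 2% GloSensor reagent, given compound 30 min at room temperature. Luminescence read before and 20 min after 0.1 nM hNppA.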
NIH3T3 tox: kills NIH 3T3 cells; Potency, µM (titrated, usually from 96.7 µM), for inactives: at the highest dose activity change, negative = cytotoxicity, usual class: inhibitors; NIH 3T3 viability, CellTiter-Glo ATP luminescence, 48-72 h; 94,000 compounds, 4.3% hits; further: nearly all actives have a fitted effect of over 55% in size
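Cytotoxicity is measured as loss of cellular ATP: NIH 3T3 cells (400/well) are exposed to compound for 48 or 72 hr at 37 °C, then CellTiter-Glo luminescence is imaged after 10 min at room temperature.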
GPT2 inh: inhibitors of human GPT2 alanine aminotransferase; Recombinant GPT2, coupled pyruvate oxidase/HRP Amplex Red fluorescence; Potency, µM (titrated, usually from 57.7 µM), for inactives: top-dose activity change, negative = inhibition, actives largely listed as inhibitors; 100,000 compounds, 0.25% hits; AID 1671188; further: nearly all actives have a fitted effect of over 60% in size
Target sequence (Q8TD30 whole entry, looked up): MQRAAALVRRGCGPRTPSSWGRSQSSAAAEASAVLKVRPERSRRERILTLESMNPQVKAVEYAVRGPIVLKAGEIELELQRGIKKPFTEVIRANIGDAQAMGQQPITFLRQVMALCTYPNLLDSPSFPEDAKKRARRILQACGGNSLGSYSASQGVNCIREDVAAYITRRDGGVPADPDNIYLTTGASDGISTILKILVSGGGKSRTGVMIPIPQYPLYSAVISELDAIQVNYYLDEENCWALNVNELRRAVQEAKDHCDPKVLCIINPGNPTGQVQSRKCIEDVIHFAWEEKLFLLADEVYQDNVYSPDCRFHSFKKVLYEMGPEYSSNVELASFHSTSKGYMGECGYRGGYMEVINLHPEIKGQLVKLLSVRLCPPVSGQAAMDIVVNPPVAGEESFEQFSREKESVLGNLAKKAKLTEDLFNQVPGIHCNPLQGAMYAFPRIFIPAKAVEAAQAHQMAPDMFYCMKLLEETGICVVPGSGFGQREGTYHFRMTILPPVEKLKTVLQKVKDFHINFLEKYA
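Inhibition is scored from Amplex Red fluorescence generated when pyruvate oxidase and HRP act on pyruvate released by GPT2. Reactions contain 10ng/uL enzyme, 250uM a-KG and 2mM L-alanine and run 30 min at room temperature.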
An asterisk follows results filed as active; ! = not confirmed by another sample; [ ] = remark or other dose. Unless noted, the call rests on the fitted dose curve; in most records, active means well fitted curve in the direction sought with a large enough effect; inconclusive means small, poorly fitted or top-dose-only effect, or another doubt; inactive means no such curve, though single readings can be large; an effect the other way counts as inactive or inconclusive. On the % scale 0 is the no-effect control and ±100 the full control effect; potency means the concentration at half of the fitted maximal effect.

For COc1ccc(-c2ccnc3nc(Cc4ccc(F)cc4)nn23)c(F)c1 the results were HEK cytotox 25µM*, FLuc inh inactive, hNpr1 antagonist -14%, NIH3T3 tox inconclusive and GPT2 inh inactive.
`O=C(NCc1nnc2cc(-c3nc(C4CC4)no3)ccn12)c1ccccc1` gave HEK cytotox inconclusive, FLuc inh inactive, hNpr1 antagonist 4%, NIH3T3 tox -1% and GPT2 inh inactive.
For CN(C)c1ccc(C(=O)N[C@H]2C[C@@H](c3nc(-c4ccc5ccccc5c4)no3)N(C)C2)cc1 the results were HEK cytotox inconclusive, FLuc inh inactive, hNpr1 antagonist -11%, NIH3T3 tox inconclusive and GPT2 inh -7%.
`CC(C)C[C@@H]1N[C@H](C(=O)NCCN2CCOCC2)Cc2cn(Cc3ccccn3)c3cccc1c23` gave HEK cytotox inconclusive, FLuc inh inactive, hNpr1 antagonist -8%, NIH3T3 tox inconclusive and GPT2 inh inactive.
`CC(C)c1ccc([S+](=O)([O-])N2CC(CNC(=O)c3cnn(C)c3)C3(CN(c4ccccc4)C3)C2)cc1` (stereo not given) gave HEK cytotox inconclusive, FLuc inh inactive, hNpr1 antagonist -12%, NIH3T3 tox inconclusive and GPT2 inh -18%.
Screening CC1CCC2(CC1)NC(=O)N(CC(=O)Nc1ccc(F)c(Cl)c1)C2=O (stereo not given) returned HEK cytotox -27%, FLuc inh inactive, hNpr1 antagonist 4%, NIH3T3 tox -8% and GPT2 inh inactive.
Cc1ccc(-c2noc([C@@H]3Cc4nc[nH]c4CN3C(=O)Nc3ccc(Cl)cc3)n2)cc1 was read as HEK cytotox inconclusive, FLuc inh 40µM*, hNpr1 antagonist inconclusive, NIH3T3 tox inconclusive and GPT2 inh inconclusive.
CCN1CCC(N2CCCC(C(=O)NCc3ccccc3)CCNC(=O)CC2)CC1 (stereo not given) was read as HEK cytotox inactive, FLuc inh inactive, hNpr1 antagonist 2%, NIH3T3 tox -1% and GPT2 inh -1%.
Screening CCc1cc(=O)n(CC(=O)NCc2cccc(OC)c2)c(N2CCOCC2)n1 returned HEK cytotox 1%, FLuc inh inactive, hNpr1 antagonist 2%, NIH3T3 tox 2% and GPT2 inh 2%.
For COc1ccc(NC(=O)Cn2c(-c3ccc(F)cc3)nc(C)c(CCO)c2=O)cc1Cl the results were HEK cytotox 35µM*, FLuc inh inactive, hNpr1 antagonist -22%, NIH3T3 tox inconclusive and GPT2 inh 4%.
COc1ccc(CN2CC3(C2)C(=O)N(Cc2cccc(Cl)c2)C(=O)[C@@H]2C[C@@H](O)CN23)c2ccccc12 was read as HEK cytotox inconclusive, FLuc inh inactive, hNpr1 antagonist -1%, NIH3T3 tox inconclusive and GPT2 inh inconclusive.
Screening O=C(Nc1ccc2c(N3CCCC3)ncnc2c1)c1cccc(F)c1 returned HEK cytotox inconclusive, FLuc inh inactive, hNpr1 antagonist -3%, NIH3T3 tox inconclusive and GPT2 inh inactive.
For O=C(C[C@@H]1CCNC[C@@H]1Cc1cc(CSc2ccccc2)on1)Nc1ccccc1 the results were HEK cytotox 45µM*, FLuc inh inactive, hNpr1 antagonist -15%[70.6 µM], NIH3T3 tox 71µM* and GPT2 inh inactive.
`CN1CCOc2c(C(=O)NCCc3cnc[nH]3)cc(-c3ccccc3)cc21` gave HEK cytotox inconclusive, FLuc inh inactive, hNpr1 antagonist 0%[70.6 µM], NIH3T3 tox 79µM* and GPT2 inh -2%[88.5 µM].
O=C(C1CC1)N1CCN(c2nccc(Nc3ccccc3Cl)n2)CC1 was read as HEK cytotox inconclusive, NIH3T3 tox 22µM* and GPT2 inh -3%.
For O=C(NC1CCCN(c2cc(-c3ccccc3)[nH]n2)C1)c1cc(Cl)ccc1F (stereo not given) the results were HEK cytotox inconclusive, FLuc inh inactive, hNpr1 antagonist -20%, NIH3T3 tox inconclusive and GPT2 inh -8%.
Cc1ccc(-c2cccc(CN3CCCC(NC(=O)c4cccc(Cl)c4)C3)c2)cc1Cl (stereo not given) was read as HEK cytotox -5%, NIH3T3 tox -22% and GPT2 inh 1%.
`O=C(Cc1ccccc1F)NC1CCN(c2cc(-c3cccs3)[nH]n2)C1` (stereo not given) gave HEK cytotox 16µM*, FLuc inh inactive, hNpr1 antagonist -18%, NIH3T3 tox inconclusive and GPT2 inh -23%.
For CN(Cc1cccnc1)c1nc2c(c(=O)[nH]1)CCN(Cc1ccccc1C(F)(F)F)CC2 the results were HEK cytotox 20µM*, FLuc inh inactive, hNpr1 antagonist inconclusive, NIH3T3 tox inconclusive and GPT2 inh inactive.
`Cc1ccccc1-c1[nH]nc2ncc(-c3cccc(F)c3)nc12` gave HEK cytotox 63µM*, FLuc inh 20µM*, hNpr1 antagonist -23%[70.6 µM], NIH3T3 tox inconclusive and GPT2 inh 1%[88.5 µM].
`Cc1ccc2nc(C3CCCN(Cc4cccc(-c5cccnc5)c4)C3)[nH]c(=O)c2c1` (stereo not given) gave HEK cytotox 32µM*!, FLuc inh inactive, hNpr1 antagonist -26%, NIH3T3 tox inconclusive and GPT2 inh 1%.
Screening CC(=O)NCCc1c[nH]c2ccc(O)cc12 returned GPT2 inh 3.2µM*.
Screening CNC(=O)[C@@H](CC(C)C)N1CCC[C@H]1C(=O)NC1CCCCC1 returned HEK cytotox -10%[172 µM], FLuc inh inactive, hNpr1 antagonist 0%[70.6 µM], NIH3T3 tox -1%[174 µM] and GPT2 inh -16%[88.5 µM].
`COc1cccc(C(CC(=O)NCCc2ccc(OC)c(OC)c2)c2c[nH]c3ccccc23)c1` (stereo not given) gave HEK cytotox 45µM*, FLuc inh inactive, hNpr1 antagonist inconclusive, NIH3T3 tox inconclusive and GPT2 inh -1%.
Cc1cc(C)cc(NC(=O)N2CCC(Oc3ncccc3C(=O)N3CCOCC3)C2)c1 (stereo not given) was read as HEK cytotox -10%, FLuc inh inactive, hNpr1 antagonist -12%, NIH3T3 tox -10% and GPT2 inh 1%.
For COc1ccccc1-c1nnc([C@H]2CCN(Cc3ccccn3)C2)o1 the results were HEK cytotox inconclusive, FLuc inh inactive, hNpr1 antagonist -5%[70.6 µM], NIH3T3 tox 35µM* and GPT2 inh -10%[88.5 µM].
`CC(C)(Oc1nn(Cc2cccc(Cl)c2)c2ccccc12)C(=O)N1CCCC1` gave HEK cytotox inconclusive, FLuc inh inactive, hNpr1 antagonist -16%[70.6 µM], NIH3T3 tox 50µM* and GPT2 inh -19%[88.5 µM].
`COCCN1Cc2ccccc2N(CC(O)COc2ccccc2)CCC1=O` (stereo not given) gave HEK cytotox inconclusive and NIH3T3 tox -25%.
For COc1ccc(-c2nnc3ccc(NC(C)C)nn23)nc1 the results were HEK cytotox -10%[230 µM], FLuc inh inactive, hNpr1 antagonist -3%[70.6 µM], NIH3T3 tox 50µM* and GPT2 inh 1%[88.5 µM].
For O=C(C1CCN(Cc2ccccc2-c2cccnc2)CC1)N1CCC(c2ccccc2)CC1 the results were HEK cytotox 35µM*, NIH3T3 tox 45µM* and GPT2 inh -4%.
